From PubChem
GDH-TPI counter = GDH-TPI coupling enzyme inhibitors, primary screen, artefact control for M. tuberculosis FBA inhibitor project, biochemical, absorbance, full deck; GDH-TPI coupled enzyme counterscreen, NADH absorbance; AID 588335, 2011; inhibition, % at 4.8 µM; hit rate 1.2% among 360,000;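 also: 0% = DMSO wells and 100% = wells lacking the enzyme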
CCHF vOTU inh = CCHFV vOTU protease inhibitors, primary screen, biochemical, Pep-AMC substrate, fluorescence; Crimean-Congo hemorrhagic fever virus L polyprotein viral ovarian tumor (vOTU) protease …; inhibition, % at 11.5 µM; hit rate 0.55% among 370,000; AID 651958, 2012; also: 0% = vehicle wells with enzyme and 100% = no enzyme wells
Vc quorum ag = inducers of Vibrio cholerae quorum light production without autoinducers, primary screen, BH1578 luxS cqsA deficient, single point; V. cholerae BH1578 lux reporter, luminescence, 6 h; activation, % at 18.7 µM; AID 588436, 2011; hit rate 0.16% among 350,000; in the data active = activation mostly above about 9.7%, no sharp cut-off
Mtb FBA inh = Mtb FBA enzyme inhibitors, primary screen, biochemical, fluorescence, strain H37Rv | purified M. tuberculosis FBA, fluorescence read-out | inhibition, % at 1 µM | hit rate 2.3% among 360,000 | AID 588726, 2011; in the data active = inhibition above about 27%;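 also: 0% = vehicle and 100% = reference inhibitor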
Target sequence (P9WQA3 whole entry, looked up): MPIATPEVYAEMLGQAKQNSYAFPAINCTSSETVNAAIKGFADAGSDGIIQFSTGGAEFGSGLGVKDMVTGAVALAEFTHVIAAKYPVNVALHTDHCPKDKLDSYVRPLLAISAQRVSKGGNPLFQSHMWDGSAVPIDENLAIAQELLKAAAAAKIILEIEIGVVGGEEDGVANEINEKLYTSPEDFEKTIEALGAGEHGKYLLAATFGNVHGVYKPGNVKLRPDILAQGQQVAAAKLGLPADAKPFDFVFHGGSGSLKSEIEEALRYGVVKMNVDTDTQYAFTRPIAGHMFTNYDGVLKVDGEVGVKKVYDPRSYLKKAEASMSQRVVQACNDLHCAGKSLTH
Numbers without * were called inactive; i = inactive; . = no result given; + = active, no number. In the library only some 3.9% were active in any assay of this set; here they are far more common. Rule as the data show it, unless noted: active = inhibition above about 30%; inactive = the rest.

SMILES | GDH-TPI counter | CCHF vOTU inh | Vc quorum ag | Mtb FBA inh
CCOC(=O)c1cc(C(=O)OCC)c2ccccn2c1=O | 6.0 | -224.7 | 5.3 | +
CCOC(=O)CCCCCN(Cc1ccccc1)S(=O)(=O)c1ccc([N+](=O)[O-])cc1 | 6.2 | 1.4 | -0.3 | -1.1
Cc1ccc(CN2C(=O)N/C(=C\c3ccc(-c4ccc(C(=O)O)cc4C)o3)C2=O)cc1 | 19.5 | -10.6 | i | 10.5
O=C(Nc1nc2cc(Cl)ccc2s1)C1CCCN(S(=O)(=O)c2cccc3cccnc23)C1 (centres undefined) | 4.3 | . | -0.2 | -0.5
COc1ccc(/C=C2\N=C(C)OC2=O)cc1[N+](=O)[O-] | 7.8 | -8.7 | -0.1 | 0.0
CCOc1ccc(C(=O)NC2CCN(CC(=O)NCc3ccccc3)CC2)cc1 | -0.8 | 18.9 | -0.4 | 0.7
O=C(COC(=O)/C=C/c1ccc(F)cc1)NC1CCCC1 | -3.9 | 2.9 | 2.9 | 2.9
COC(=O)[C@]12C[C@H](CC(=O)NCCCN3CCCC3=O)C(=O)N(Cc3ccccc3)C1=C[C@H](COCc1ccccc1)O[C@@H]2C | . | -6.9 | . | .
COc1cccc(/C=C/C(=O)OCC(=O)Nc2ccc3c(c2)OCO3)c1 | 13.7 | 1.6 | -0.7 | 8.8
Cc1cccc(Cn2c(N3CCN(C)CC3)nc3c2c(=O)[nH]c(=O)n3C)c1 | 2.5 | 3.8 | 0.7 | 2.0
O=C(Nc1nnc(S(=O)(=O)N2CCCC2)s1)c1cccc([N+](=O)[O-])c1 | 38.9* | . | -0.5 | 3.1
CN(CCCOC(=O)c1cc2ccccc2o1)C1CN(Cc2cn(Cc3ccccc3C(F)(F)F)nn2)S(=O)(=O)C1 (centres undefined) | . | 7.2 | . | .
COc1cc(/C=N/Nc2ncc(C(F)(F)F)cc2Cl)cc(OC)c1OC | 31.9* | 7.6 | -0.2 | -3.1
NC(=S)N/N=C/c1ncc(C(F)(F)F)cc1Cl | 45.8* | . | i | 1.6
FC(F)(F)c1cc(Cl)c2nc(-c3cccc(Cl)c3)c(Cc3cccc(Cl)c3)n2c1 | . | 4.1 | . | .
Cc1csc2ncc(C(=O)Nc3ccccc3F)c(=O)n12 | 30.8* | -1.3 | -0.3 | -1.7
CCCCNC(=O)c1c(N)n(CCCOC)c2nc3ccccc3nc12 | -0.6 | -58.7 | i | 115.2*
Cc1ccc2nc(-c3ccc(NC(=O)CSCC(=O)O)cc3)sc2c1 | 49.4* | -86.4 | -3.7 | 199.3*
COc1ccccc1N1CCN(c2ncnc3sc(C(=O)NCC4CCCO4)c(C)c23)CC1 (centres undefined) | 4.7 | 9.8 | -0.3 | -0.7
Cc1c(OC(C)C(=O)NCCCN2CCOCC2)ccc2c3c(c(=O)oc12)CCC3 (centres undefined) | 11.1 | 7.5 | i | 17.7
CC(=O)Nc1cccc2c1Cc1cc([N+](=O)[O-])ccc1-2 | 39.9* | 6.0 | -1.0 | 0.7
N#Cc1c(-c2ccccc2Cl)c2c([nH]c1=O)-c1ccccc1OC2 | 26.9 | -263.9 | i | +
O=C(O)C1Nc2c(O)cc(Cl)c([N+](=O)[O-])c2C2C=CCC12 (centres undefined) | 10.5 | 34.8* | i | -8.5
O=S(=O)(Nc1ccc(-c2nc3cccnc3s2)cc1)c1ccc(Cl)s1 | 37.2* | -67.3 | 0.3 | +
N#Cc1nc(-c2ccccc2F)oc1NCCc1ccccc1 | -4.8 | -43.8 | i | 122.4*
SMILES | GDH-TPI counter | CCHF vOTU inh | Vc quorum ag | Mtb FBA inh
Cc1ccc(C)c(-c2nc3ccc(N)cc3[nH]2)c1 | -1.9 | -100.0 | 3.2 | 189.5*
COC(=O)c1ccc(Cn2cnc3c(cnn3-c3ccc(Cl)cc3)c2=O)o1 | -2.8 | -7.9 | -2.3 | 3.5
COc1cc(/C=N/n2c(C)nnc2C)cc(OC)c1OC | 10.9 | 5.0 | i | -0.5
O=C(N/N=C/c1cccs1)c1ccc(NC(=O)c2ccccc2Cl)cc1 | 32.6* | 3.5 | i | -0.2
CCC12CCCN3CCC4(C(=C(C(=O)OC)C1)Nc1ccccc14)C32 (centres undefined) | 32.8* | 13.4 | -0.8 | 4.2
CC(=O)Nc1cccc(-c2ccnc3c2CC(C)(C(=O)Nc2cccc(OC(F)(F)F)c2)O3)c1 (centres undefined) | 1.8 | 12.5 | -0.6 | -3.2
Cc1nc(N/N=C/c2ccc(O)cc2O)cc(N2CCOCC2)n1 | 64.3* | -1.0 | i | -0.8
Cc1ccc(/C=N/N=C2/NC(=O)C(CC(=O)Nc3ccc(Cl)cc3)S2)o1 (centres undefined) | 41.2* | 0.4 | i | -0.7
NC(CC(=O)O)c1ccc(F)cc1 (centres undefined) | 3.0 | -15.6 | -0.4 | 4.2
Cc1cc(OCC(=O)NCC2CCC(C(=O)O)CC2)c2c(C)c(C)c(=O)oc2c1 (centres undefined) | 5.9 | -11.8 | -0.4 | 21.1
N#Cc1nc(-c2ccccc2F)oc1NCc1ccccc1 | 15.0 | -34.7 | -0.3 | 141.5*
